Most compounds without a hit are left out; they make up all but 2.4% or so of the library.
Pol beta inh: inhibitors of human DNA polymerase beta; P06746; Pol beta primer extension/strand displacement, fluorescence kinetic; Potency, µM (highest dose often 114 µM), for the others: at the top dose activity change, negative = inhibition, hits mostly inhibitors; 340,000 tested, 1.3% active; AID 485314; further: on the % scale 0 is the no-effect control and ±100 the full control effect
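Human Pol beta at 10 nM; strand-displacement substrate 50 nM final. Compound exposure 15 min at room temperature before start, reaction 10 min at room temperature.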
FEN1 inh: inhibitors of human flap endonuclease 1. P39748. Recombinant FEN1 flap cleavage, fluorescence, 15 min. Potency, µM (series often up to 114 µM), without a hit: at the top dose activity change, negative = inhibition, usual class: inhibitors. 390,000 tested, 0.35% active; further: on the % scale 0 is the no-effect control and ±100 the full control effect; nearly all actives have a fitted effect of over 65% in size
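Read-out was taken twice, immediately and after 15 min, following addition of 50 nM substrate to 10 nM FEN1 that had sat with test compound for 15 min at room temperature. Curves came from a four-parameter Hill model.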
POLI inh: inhibitors of human DNA polymerase iota; Potency, µM (highest dose often 115 µM), inactives show at the highest dose activity, negative = inhibition, hits mostly inhibitors; AID 588590; Q9UNA4; 390,000 tested, 1% active; Pol iota fluorescent replication assay, 10 min
Target sequence (Q9UNA4 whole entry, looked up): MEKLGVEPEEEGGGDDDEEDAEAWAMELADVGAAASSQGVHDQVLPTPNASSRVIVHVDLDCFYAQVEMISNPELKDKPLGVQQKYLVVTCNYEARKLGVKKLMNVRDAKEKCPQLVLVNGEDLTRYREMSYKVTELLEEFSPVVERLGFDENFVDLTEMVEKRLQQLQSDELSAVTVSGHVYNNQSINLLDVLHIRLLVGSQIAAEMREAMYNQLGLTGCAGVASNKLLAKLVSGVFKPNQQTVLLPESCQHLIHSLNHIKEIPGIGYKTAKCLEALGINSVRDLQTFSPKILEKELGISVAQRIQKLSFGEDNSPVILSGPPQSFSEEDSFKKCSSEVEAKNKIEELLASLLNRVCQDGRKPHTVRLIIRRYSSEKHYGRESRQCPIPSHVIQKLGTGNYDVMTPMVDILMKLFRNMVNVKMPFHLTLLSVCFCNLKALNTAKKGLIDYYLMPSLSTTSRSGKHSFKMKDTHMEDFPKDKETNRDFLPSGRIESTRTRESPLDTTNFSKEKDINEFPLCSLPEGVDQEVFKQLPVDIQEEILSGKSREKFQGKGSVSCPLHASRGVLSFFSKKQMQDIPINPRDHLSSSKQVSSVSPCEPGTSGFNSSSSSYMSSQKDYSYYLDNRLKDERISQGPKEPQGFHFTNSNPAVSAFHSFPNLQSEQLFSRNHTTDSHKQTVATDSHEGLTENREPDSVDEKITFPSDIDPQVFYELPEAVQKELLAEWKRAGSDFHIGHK
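Pol iota at 10 nM preincubated 15 min with compounds at room temperature; reaction started with fluorescent substrate, 50 nM final. Fluorescence read kinetically at 0 and 10 min; buffer-only wells as negative control.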
POLH inh: DNA polymerase eta (human) inhibition. Q9Y253. recombinant Pol eta, fluorescent DNA replication assay. Potency, µM (doses to about 114 µM), for inactives: at the top dose activity change, negative = inhibition, actives largely listed as inhibitors. 390,000 tested, 1.2% active. AID 588591; further: on the % scale 0 is the no-effect control and ±100 the full control effect
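Pol eta at 10 nM preincubated with compounds 15 min at room temperature; reaction started with fluorescent substrate (50 nM final) and read kinetically at 0 and 10 min.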
WRN helicase inh: WRN helicase (human) inhibition; WRN helicase unwinding, fluorescent forked duplex, kinetic; 360,000 tested, 0.46% active; Q14191; Potency, µM (highest dose often 114 µM), for inactives: at the highest dose activity change, negative = inhibition, most hits filed as inhibitors; AID 651768; further: on the % scale 0 is the no-effect control and ±100 the full control effect; nearly all actives have a fitted effect of over 55% in size
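WRN at 20 nM final was preincubated with compound for 15 min at room temperature; reaction started with 100 nM forked duplex oligonucleotide carrying fluorophore and quencher plus 2 mM ATP (final). Unwinding followed kinetically by red fluorescence (ex 525/em 598 nm).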
POLK inh: blocks human DNA polymerase kappa activity | Q9UBT6 | purified Pol kappa, fluorescent DNA synthesis assay, 10 min | Potency, µM (titrated, usually from 107 µM), without a hit: top-dose activity, negative = inhibition, hits mostly inhibitors | 400,000 tested, 0.53% active | AID 588579; further: on the % scale 0 is the no-effect control and ±100 the full control effect
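Fluorescent qHTS in 1536-well format: enzyme (10 nM) and compound sat 15 min at room temperature before 50 nM substrate (final) was added. Signal taken at 0 and 10 min; no-enzyme buffer wells were negative controls.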
An asterisk follows results filed as active; ? = inconclusive; . = no result given; [ ] = remark or other dose. The call rests on the fitted dose curve; in most records, active means well fitted curve in the direction sought with a large enough effect; inconclusive means small, poorly fitted or top-dose-only effect, or another doubt; inactive means no such curve, though single readings can be large; an effect the other way counts as inactive or inconclusive. Potency means the concentration at half of the fitted maximal effect.

SMILES	Pol beta inh	FEN1 inh	POLI inh	POLH inh	WRN helicase inh	POLK inh
CCCCN1CC(O)=C(c2nc(-c3ccc(Br)cc3)cs2)C1=N	5µM*	13%	14%	?	-9%	1%
COc1cc(S(=O)(=O)O)c(C)cc1N=Nc1c(O)ccc2cc(S(=O)(=O)O)ccc12	.	35µM*	45µM*	.	.	79µM*
CC(=O)N1CCc2cc(Br)cc(S(=O)(=O)N3CCC(C(=O)Nc4ccc(C(C)C)cc4)CC3)c21	0%	89µM*	35µM*	-11%	.	?
Cc1oc2cc3oc(=O)c(CC(=O)N[C@H](C(=O)N[C@@H](C(=O)O)c4ccccc4)C(C)C)c(C)c3cc2c1C	-2%	17%	79µM*	-16%	-15%	?
COc1ccc(/C=N/NC(=O)c2ccc3nc[nH]c3c2)cc1OC	16µM*	-13%	13µM*	-15%	-9%	?
O=C(NCCCN1CCOCC1)C(=O)N/N=C/c1c(Cl)cccc1Cl	0%	6%	57%	-28%	-3%	-1%
CCNC(=O)c1ccc(CSc2ccc(Cl)cc2)cc1	19%	0%	79µM*	-2%	1%	4%
COc1cccc(-c2cc(=O)[nH][nH]2)c1	2%	15%	?	-6%	5%	-2%
O=C(CCCN1C(=O)/C(=C\c2cccs2)SC1=S)Nc1ccccc1O	.	.	.	-2%	-2%	.
COc1ncc2nc(-c3cc(F)cc(F)c3)c(=O)n(CCc3ccccc3)c2n1	.	.	.	.	.	-18%[60.1 µM]
COc1ccc(CCn2c(NN)nc3c2c(=O)[nH]c(=O)n3C)cc1	8%	14%	25µM*	89µM*	-1%	-19%
N#C/C(=C(/O)CN1CCCCC1)c1nc(-c2ccc(Cl)cc2)cs1	0%	6%	16%	7%	-7%[57.1 µM]	-7%
COc1ccc(OC)c(NCc2cccn2-c2nnc(N3CCCCC3)s2)c1	3%	-22%	38%	-13%	.	-7%
O=C(NCCc1ccccc1)c1ccc2nc(-c3ccco3)c(-c3ccco3)nc2c1	7.9µM*	-15%	?	?	?	?
O=C(NCC1CC1)c1ccc2nc(-c3ccoc3)c(-c3ccoc3)nc2c1	.	-10%	46%	.	.	-12%
Cc1noc(/C=C/c2ccco2)c1S(=O)(=O)N1CCC(C(=O)N2CCc3ccccc3C2)CC1	-111%	3%	45µM*	?	-22%	-35%
O=C(/C=C1\NC2(CCCC2)Cc2ccccc21)C(=O)N/N=C/c1ccc(O)c(O)c1	2µM*	-31%	?	11µM*	?	-39%
Cc1cccc(Cc2cnc(NC(=O)C3Cc4ccc(C)cc4C(=O)O3)s2)c1 (configuration not stated)	7%	-8%	?	-7%	.	0%
Brc1ccc2c(ccc[n+]2CCc2ccccc2)c1	.	16%	2%	.	.	7%
O=C(CCC(=O)N1CCN(c2ccccn2)CC1)c1ccc(Cl)s1	.	8%	?	14µM*	-19%	0%
COc1ccc(CCN2C(=O)/C(=C\c3ccco3)SC2=S)cc1OC	28µM*	-7%	?	-19%	1%	-7%
O=C(NCCc1nc2ccccc2n1CCCOc1ccccc1Cl)C1CCCCC1	.	8%	34%	.	.	2%
CC1(C)SC2[C@@H](N=CN3CCCCCC3)C(=O)N2[C@H]1C(=O)O (some centres not stated)	.	.	.	.	.	-7%[60.1 µM]
CCOc1ccc(CCNC(=O)c2cn(C)c3ccc(S(=O)(=O)N4CCOCC4)cc3c2=O)cc1OCC	-1%	-10%	-13%	-14%	-2%	1%
CCc1cc2c(=O)c(-c3nc4ccccc4n3C)coc2c(CN2CCCCC2C)c1O (configuration not stated)	28µM*	?	32µM*	?	?	-97%
CCCn1c(SCC(=O)Nc2nnc(-c3ccccc3)s2)nnc1-c1ccccn1	22µM*	-13%	?	?	-9%	-10%
O=C(O)CCc1ccc(-c2cccs2)n1NC(=O)c1cccs1	?	11%	0%	-20%	2%	3%
CC(C)(C)c1ccc2c(S(=O)(=O)O)c(C(C)(C)C)ccc2c1	.	.	.	.	.	4%[19.4 µM]
O=C(Nc1ccc2nn(-c3ccccc3)nc2c1)c1cc2ccccc2o1	-1%	12%	?	-2%	.	-19%

Assay outcomes as filed in PubChem.
